Pf Dd2 inh: Plasmodium falciparum Dd2 growth inhibition; Potency, µM (titrated, usually from 28.9 µM), for the others: at the top dose activity, negative = inhibition, most hits filed as inhibitors; P. falciparum Dd2 growth, SYBR Green, 72 h; hit rate 4.3% among 120,000; active = well fitted inhibition curve with a large enough effect;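 also: plate controls were DMSO vehicle for no effect and reference drug for full effect; nearly all actives have a fitted effect of over 65% in size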
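Infected erythrocytes (Dd2, 0.3% parasitemia, 2.5% hematocrit final) are added to compound in RPMI-1640/Albumax II medium, grown 72 h at 37C in low oxygen, then lysed with saponin/Triton-X containing SYBR Green and read by fluorescence.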
The depositor's hits bear a star; i = inactive; [ ] = remark or other dose. The sample as a whole holds a higher share of hits than the screen did. Potency is read from the fitted curve at half-maximal effect.

SMILES | Pf Dd2 inh
CCOC(=O)c1c(C)[nH]c(C)c1S(=O)(=O)N1CCCC(C(=O)N2CCN(c3cc(C)ccc3C)CC2)C1 (configuration not stated) | 1.26µM*
CN(CC(=O)N1CCNCC(C(=O)O)C1)Cc1ccncc1 (configuration not stated) | 2.7%
O=C(O)C1CCc2nnc(C3CCN(C(=O)c4ccc5c(c4)OCO5)CC3)n21 (configuration not stated) | 14.3%
CCc1cccc(-n2c(=O)c3cccnc3n2CC(=O)Nc2ccccc2C(=O)OC)c1 | 49.2%[5.79 µM]
O=C(Nc1ccc(Cl)cc1)c1nc2c(o1)CCN(Cc1ccccc1)CC2 | i
Cc1ccc2oc(-c3ccc(C)c(NC(=O)c4ccc(N5CCC(C)CC5)c([N+](=O)[O-])c4)c3)nc2c1 | 29.3%
COc1ccccc1Nc1sc(C(=O)c2ccc(F)cc2)c(N)c1S(=O)(=O)c1ccc(C)cc1 | -28.7%
CC(C)C[C@@H]1N[C@H](C(=O)NCc2ccccc2)Cc2cn(Cc3cccnc3)c3cccc1c23 | -6.6%
O=C(c1ccc(F)cc1)N1CCCC(c2noc(COc3ccccc3)n2)C1 (configuration not stated) | -3.3%
COc1cccc(CC(=O)N2CCCN(S(C)(=O)=O)C(c3ccccc3)CC(=O)NCC2)c1 (configuration not stated) | -11.4%
Cc1cccc(NC(=O)C(=O)NCC(c2ccc3c(c2)OCO3)N2CCN(c3ccccc3)CC2)c1 (configuration not stated) | -26.1%
Cn1ccc(C(=O)N2CCCC(CCc3ccccc3C(F)(F)F)C2)n1 (configuration not stated) | -7.2%
CC(=O)Nc1cccc(-c2csc(CN3CCCC(C)(NC(C)=O)C3)c2)c1 (configuration not stated) | i
O=C(NC1(CN2CCOCC2)CCCC1)c1ccc(C2CCCNC2)cc1 (configuration not stated) | -10.8%
CCc1noc([C@@H]2CC(F)(F)CN2C(=O)CCc2c(C)noc2C)n1 | 22.2%
COc1cccc(N2C(=O)NC(=NC3CCCCC3)C23CCCN(C(=O)c2ccc(C)cc2)C3)c1 (configuration not stated) | 13.4%
Cc1ccc(-c2ncc3c(n2)OCCN(Cc2ccc(F)cc2F)C3=O)cc1 | i
O=C(Nc1ccc2oc(-c3ccccc3)nc2c1)c1ccc2ccccc2c1 | 17.6%
COc1cccc(CNC(=O)C2CCN(S(=O)(=O)c3c(C)noc3/C=C/c3cccs3)CC2)c1 | 6.31µM*
COc1ccc2c(c1)-c1nc(NC(=O)c3cc(Cl)ccc3OC)sc1CC2 | -2.4%
Cc1ccccc1CN1Cc2nc(-c3ccsc3)ccc2OCC1=O | -0.7%[44.1 µM]
CC1=C[C@@H](CNC(=O)Cc2ccccc2)[C@H](C(C)C)C[C@H]1Cc1nc2ccncc2[nH]1 | -9.7%[44.1 µM]
CC(=O)N1CCC2(CC1)OC(=O)N(Cc1ccccc1F)C2(C)c1ccccc1 (configuration not stated) | i
CN(Cc1ccc(-n2cccn2)cc1)C(=O)c1ccccc1C1CCNC1 (configuration not stated) | -13.6%
c1cc(-c2cc(-c3cn[nH]c3)cn3cncc23)ccn1 | i
SMILES | Pf Dd2 inh
CC(=O)N1CC2(CCN(Cc3ccccn3)CC2)Cc2ccccc21 | -12.1%
O=C(N[C@H]1CCN2C(=O)c3cc(-c4ccccc4)ccc3NC(=O)[C@H]12)c1cccc(F)c1 | -3.2%[44.1 µM]
O=C(N[C@H](C1CCNCC1)C1CC(O)C1)c1cccc(=O)[nH]1 (some centres not stated) | -1.3%
COC[C@H]1CCCN1C[C@H]1CN2CC[C@H]1C[C@@H]2CNC(=O)Nc1ccc(OC)cc1 | 1.1%[44.1 µM]
CC(C)CC(=O)N1CCC2(CC1)NCCc1c2[nH]c2ccccc12 | -15.0%
Cc1cnc(C(=O)N[C@@H]2CN(Cc3ccccc3)C[C@H]2CO)cn1 | -21.8%
Nc1c(C(=O)Nc2ccc(OC(F)(F)F)cc2)sc2nc3c(cc12)N1CCC3CC1 | 11.2µM*
COc1ccc(N(CC(=O)NCCc2ccccc2)S(=O)(=O)c2c(C)nn(C)c2C)cc1 | -13.3%
COc1ccc(-c2nc3c(c(=O)[nH]2)CCN(C(=O)Nc2ccc4c(c2)CCC4)C3)cc1 | i
COC(=O)[C@@H]1Cc2ncn(Cc3ccc(Cl)cc3)c2CN1Cc1cccc(C#N)c1 | 11.2µM*
Cc1ccc(CN2CCSc3ccc(C(=O)Nc4ccc(Cl)cc4)cc32)cc1 | 7.94µM*
Cn1ccnc1C(=O)N1CCCN(C(=O)C2CC2)c2ccccc21 | 7.5%
Cc1nn(-c2ccccc2)c(C)c1S(=O)(=O)N[C@@H]1[C@@H](N)[C@H]2CCO[C@H]21 | -9.1%
CN(C)S(=O)(=O)c1ccc(C(=O)NCCSc2c(-c3ccc(Cl)cc3)[nH]c3ccccc23)cc1 | 8.91µM*
CC(=O)N1CCN(c2cc(-c3noc([C@@H]4CCCN4Cc4ccccc4C)n3)ccn2)CC1 | 12.6µM*
O=C(N[C@@H]1CN(C(=O)c2cc(-c3ccc(F)cc3)n[nH]2)CC[C@@H]1CO)C1CC1 | -14.8%
COc1ccc(NC(=O)Cn2nc3n(c2=O)CCCCC3)cc1OC | i
CCOc1ccc(NC(=O)c2c(NC(=O)c3cccs3)sc3c2CCC(C(C)(C)C)C3)cc1 (configuration not stated) | -16.8%
COc1ccc(N2C(=O)C3(CCCCC3)C2C(=O)NCCN2CCc3ccccc3C2)cc1 (configuration not stated) | 8.91µM*
CCN(CC)CCCNc1oc(/C=C/c2ccc(OC)c(OC)c2)nc1C#N | 2.51µM*
COc1cc(C2c3c(oc4ccccc4c3=O)C(=O)N2Cc2ccc(C)cc2)ccc1O (configuration not stated) | 14.9%
COc1ccc(-c2cc(C(F)(F)F)nc(SCCC(=O)Nc3cc(C)ccc3O)n2)cc1 | 1µM*
Fc1ccc(OC2CN(Cc3ccc(C(F)(F)F)cc3)C2)cc1F | -11.9%
COc1ccc(CCc2nc3nccc(-c4ccc(OC)cc4F)n3n2)cc1 | i
CCCCCNc1ncnc2c1CN(c1ccc(OC)cc1)C(=O)CN2C | 13.5%

Bioassay records (PubChem BioAssay)
